Bioassay records (PubChem)
eIF4H FP inh: inhibitors of RNA binding by human eIF4H. Q15056. eIF4H fluorescence polarization binding assay. inhibition, % at 35 µM. actives 0.94% (n = 290,000). AID 2012;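 note: calls also rest on retests at 20 µM and on dose response follow-up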
PABP FP inh: PABP-poly(A) binding inhibition | actives 1% (n = 290,000) | calls only at 35 µM | PABP-poly(A) RNA binding, fluorescence polarization;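 note: calls also rest on retests at 20 µM and on dose response follow-up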
MLLE-PAM2 inh: inhibitors of microRNA-mediated deadenylation, human PABP1 MLLE binding; P11940; GST-MLLE / FITC-PAM2 fluorescence polarization; inhibition, % at 20 µM; actives 0.36% (n = 360,000); AID 588489; in the data active = inhibition above about 35%, passing the limit was not always enough;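 note: plate controls were DMSO wells with GST-MLLE for no effect and wells lacking GST-MLLE protein for full effect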
eIF4E-4G inh: blocks eIF4E binding to eIF4G | P63073+Q04637 | TR-FRET eIF4E-eIF4GI(517-606) binding, 2 h | inhibition, % at 21.7 µM | actives 0.37% (n = 220,000);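 active = inhibition above about 30%, limit read from the data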;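 note: 0% = full FRET control wells and 100% = background wells lacking eIF4GI fragment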
* hit, by the source's call; i = inactive; u = inconclusive; x = no result shown; + = active, no number; [ ] = another dose, or the depositor's remark. A selection: hits, their analogues and other compounds. The true share with any hit is near 1.5%. Unless noted, the rule behind the calls is not given here.

SMILES | eIF4H FP inh | PABP FP inh | MLLE-PAM2 inh | eIF4E-4G inh
CCC12CC1(C(=O)OC)C(=O)N1CCc3c([nH]c4ccccc34)C12 (configuration not stated) | x | x | 4.4 | x
COc1ccc(C(=S)N2CCN(c3ccccc3Cl)CC2)cc1OC | 8.5 | i | 40.1* | -1.7
O=C(Nc1cccc(C(F)(F)F)c1)c1ccc2nc(-c3ccco3)c(-c3ccco3)nc2c1 | 74.8* | + | -14.4 | 11.2
NC(=O)c1c(NC(=O)Cn2nc(C(=O)O)c3ccccc3c2=O)sc2c1CCC2 | u | + | -0.5 | 8.7
O=C1C(=NO)CCc2ccccc21 | x | x | 5.0 | x
COc1ccc(CN=C2NC(=O)CC(C(=O)Nc3ccc(F)cc3)S2)cc1 (configuration not stated) | 5.6 | i | 0.3 | 35.8*
CC(NC(=O)c1ccccc1F)c1nnc(SCC(=O)NC2=NCCS2)n1C (configuration not stated) | 89.6* | + | -2.2 | x
Cc1ccc(NC(=S)N=Nc2c(O)[nH]c3ccccc23)cc1 | 8.5 | i | 25.7 | -5.0
Cc1ccc2c(c1)N(C)/C(=C/c1cccc[n+]1C)S2 | 5.7 | + | -144.8 | x
CCc1ccc2c(F)cccc2n1 | x | x | 5.8 | x
COc1ccc(C(=O)Nn2cnnc2)cc1OC | 88.7* | + | 0.8 | 4.6
O=C(Cn1c(=O)oc2ccccc21)NC(=O)NCc1ccccc1 | -8.2 | i | -19.0 | 3.5
c1ccc(CCNc2cc(-c3ccc4ccccc4c3)nc3ccnn23)nc1 | x | x | 8.2 | x
COCCNc1nnc(SCC(=O)c2cc(C)n(C3CC3)c2C)s1 | x | x | 8.8 | x
COC(=O)c1c(C)[nH]c(C(=O)N2CCN(c3ccc(OC)cc3)CC2)c1C | u | + | x | 5.7
O=C(COC(=O)c1ccccc1Nc1ccccc1)NCc1ccccc1 | -10.0 | i | -1.3 | 1.1
O=C1NC(=S)N(C(=O)c2ccc(F)cc2)/C1=C/c1ccccc1 | 71.7* | + | -130.0 | 7.5
C=CCOc1ccc(CNc2ccc3[nH]c(=O)[nH]c3c2)cc1OC | 103.7* | + | -6.1 | 11.3
O=C(/C=C/c1ccco1)NCC1OCCc2ccccc21 (configuration not stated) | 86.8* | + | 11.1 | 19.6
CO/N=C/C1C(=O)NN=C1c1ccccc1 (configuration not stated) | u | + | 4.6 | 2.3
O=C(NCc1ccccc1Cl)c1ccc2nc([C@@H]3O[C@H](CO)[C@H](O)[C@H](O)[C@H]3O)[nH]c2c1 | x | x | -17.5 | x
COCCn1c(SCC(=O)c2c(N)n(C)c(=O)n(C)c2=O)nc2ccccc21 | 3.0* | + | -1.0 | -0.4
O=C1CSC(=S)N1c1cccnc1 | 4.3 | i | 39.8* | -0.3
COCCN1CN(S(=O)(=O)c2cccc(Cl)c2)c2nc3ccccc3nc21 | -21.4 | i | 8.1 | x
CCOC(=O)CNc1c(-c2ccc(O)cc2)nc2ccc(Cl)cn12 | 79.5* | + | -12.4 | 6.5
SMILES | eIF4H FP inh | PABP FP inh | MLLE-PAM2 inh | eIF4E-4G inh
COc1cc(CNc2ncnc3c2ncn3[C@H]2CN(Cc3cccc(C(F)(F)F)c3)C[C@@H](CO)O2)cc(OC)c1OC | x | x | 5.6 | x
COCCn1c(C)cc(C(=O)COC(=O)c2cc3c(s2)CCC3)c1C | 90.9* | + | 4.9 | 0.6
O=C(CN1C(=O)S/C(=C\c2ccc(-c3cc(C(=O)O)ccc3Cl)o2)C1=O)Nc1ccc2c(c1)OCO2 | 67.7* | + | 6.0 | x
CCn1c(=NC(=O)C2COc3ccccc3O2)sc2c(C)ccc(OC)c21 (configuration not stated) | 6.6 | i | 2.8 | 90.0*
CCn1c(CSc2nnc(-c3cccnc3)n2-c2ccccc2C)nc2cc(C(=O)O)ccc21 | 49.7 | i | x | 3.2
O=C(c1ccco1)N1CCN(C(=O)c2cc(-c3ccncc3)nc3ccc(Br)cc23)CC1 | x | x | -45.1 | x
CC(=O)Nc1cccc(NC(=O)CSc2ncc(C(=O)Nc3ccccc3)c(=O)n2C)c1 | x | x | 42.0* | x
C/C(=N\NC(=O)c1cc(C)nc2ccccc12)c1ccco1 | -8.7 | i | 2.4 | 3.4
Cc1ccc(S(=O)(=O)N(CC(=O)O)Cc2ccco2)cc1 | 71.3* | + | 13.1 | -9.7
O=C(NC(=S)Nc1cccc(F)c1)c1cccc([N+](=O)[O-])c1 | 5.3 | i | 37.2 | -9.9
CCC1=C(OC(=O)N(CC)CC)N2C(=O)OC(=NCC3CC3)[C@]2(Cc2ccccc2)[C@H]2C1=CC[C@H]1C(=O)NC(=O)[C@H]12 | -4.2 | i | -18.8 | 3.4
COc1ccc2c(c1)CC/C(=C/c1ccco1)C2=O | u | + | -8.6 | 3.1
CCCCCCCCCCCCCCCC[n+]1ccc(C(N)=O)cc1 | -9.0 | i | -91.3 | 77.6*[fluorescence artefact?]
CCCS(=O)(=O)N1CCN(Cc2ccccc2C(F)(F)F)CC1 | -14.5 | i | 1.7 | -5.5
CNC(=S)NNC(=O)c1sccc1OCc1ccc(Cl)cc1Cl | -0.7 | i | -85.9 | 6.2
c1coc(-c2nnc(-c3ccco3)nn2)c1 | 99.1* | + | 38.2* | x
c1cc(-n2nnc3cnccc32)ccn1 | 8.5 | i | -8.4 | -14.5
Cc1ccc(-c2nc3ccc(Cl)cn3c2Cc2cccc(F)c2)cc1 | x | x | -17.3 | x
CC1(C)CN(CCc2ccccc2)C(=O)[C@H]1CC(=O)Nc1ccccc1 | x | x | -0.9 | x
CCCCCCCn1c(=N)n(CC(O)c2ccco2)c2ccccc21 (configuration not stated) | -6.8 | i | -77.9 | 0.0
Cc1ccc(NC(=O)CN2C(=O)S/C(=C\c3ccc(-c4cccc(C(=O)O)c4C)o3)C2=O)cc1C | 67.5* | i | 1.8 | 58.2*
Cc1ccc([C@@H]2C[C@H]3[C@@H](CN2S(=O)(=O)c2ccc(Cl)cc2)C(=O)C[C@@H](c2cccc4ccccc24)N3S(=O)(=O)c2ccc(C)cc2)cc1 | x | x | -8.0 | x
O=C(CSc1n[nH]c(-c2ccco2)n1)Nc1ccc(F)cc1 | -16.4 | i | -4.7 | x
NC(CO)C(=O)NNCc1ccc(O)c(O)c1O (configuration not stated) | 97.3* | + | 47.9* | 21.8
CCC(C)[C@H](N)c1cn([C@@H](CCCCN)C(=O)N2CCNCC2)nn1 (some centres not stated) | -4.7 | + | 5.5 | -0.3
COc1ccc(OC)c(-c2oc3ccccc3c(=O)c2O)c1 | -6.7 | i | 20.2 | -2.0
O=C(COC(=O)/C=C/c1ccco1)Nc1ncc(C(F)(F)F)cc1Cl | 88.2* | + | 1.2 | 12.5
CCNC(=O)C1(C)CCN(C(=O)c2ccc(N(C)C)cc2)C1 (configuration not stated) | x | x | 2.5 | x
